Among all 1,200 compounds or so, about 950 (79%) were called active. So high a share suggests a set chosen from earlier hits. These entries were drawn from the full list. Potency and affinity values are given separately. A number with no mark means an inactive call.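 The calls were made as follows: active = signal rises and fitted curve reaches 40% activity at or below the top valid tested dose, in every replicate test; inconclusive = replicate tests give mixed calls; inactive = the rest, including activity in the opposite direction.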

This assay can be described thus: compounds raising Bmi1 reporter signal – mouse embryonic stem cells, luciferase, cherry-pick, esBAF inhibitor project, dose response (AID 651717).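 Also: luciferase knocked into Bmi1 locus with EF-1a renilla as cell number control; rising ratio signals esBAF inhibition which derepresses Bmi1.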 As to conditions: mESC Bmi1-luciferase reporter, firefly/renilla ratio, 24 h, active compounds read high; at 35 µM unless noted. (In a reporter assay the amount or activity of a reporter protein is the signal.)
Consider `O=C(O)C/C(=C\c1cc(Br)cs1)c1nc2ccccc2o1`, for which the max activity was 31.8%.

With `Cc1cccc(N2CCN(C(=O)c3ccc4nc(N5CCCCC5)sc4c3)CC2)c1C`, the max activity is -28.5%.

`O=C(CSc1nnc(Nc2ccccc2F)s1)Nc1cccc(S(=O)(=O)N2CCCCC2)c1`: the max activity was 20.6% [at 16 µM]. The value for `C[C@H](CO)N1C[C@H](C)[C@@H](CN(C)Cc2ccncc2)Oc2c(NC(=O)Nc3ccc4c(c3)OCO4)cccc2C1=O` was 39.5% [at 0.26 µM]; that for `O=C1CCC[C@@H]2C[C@@]3(C[C@@H]4CCN1[C@H]24)Nc1cc(Cl)c(Cl)cc1NC3=NCc1ccccc1` was 15.2% [at 4.2 µM]; that for `CCCCC(=O)c1c(O)c2ccccc2oc1=O` was 28.9%. The figure for `O=C(Nc1ccc(F)c(Cl)c1)c1ccccc1NC(=O)C1CCCCC1C(=O)O` (stereo not drawn) is 26.5%; for `O=C(O)CCN1C(=O)/C(=C\c2cccc(OCC(=O)Nc3ccc(Cl)cc3)c2)SC1=S` it is 38%; for `O=S(=O)(/N=C(/Nc1nc2ccccc2s1)c1ccccc1)c1ccccc1` it is 34.6% [at 16 µM]. The value for `Clc1ccc(CSc2ncn(-c3ccccc3)n2)cc1` was 27%; that for `Cc1cc(C)n2nc(SCc3nnc(SCc4ccccc4C)s3)nc2n1` was 26.5%; that for `CN(C)Cc1c(O)ccc2c(=O)c(-c3ccc(Cl)cc3)coc12` was 24.4%. As to `C[C@H](CO)N1C[C@H](C)[C@@H](CN(C)C(=O)Nc2ccc3c(c2)OCO3)Oc2c(NS(=O)(=O)c3cn(C)cn3)cccc2C1=O`, the max activity was 30.6%. The value for `COc1ccc2c(c1OC)C(=O)OC2Nc1nc(-c2cc3cc([N+](=O)[O-])ccc3oc2=O)cs1` (stereo not drawn) was 38.4%; that for `O=C(NN=C1CCCC1)c1ccccc1O` was 17.2% [at 4.2 µM]; that for `CCOc1ccc(/C=N/NC(=O)c2ccccc2O)cc1CN1CC2CC(C1)c1cccc(=O)n1C2` (stereo not drawn) was 21.1% [at 16 µM]. The value for `C[C@H](CO)N1C[C@H](C)[C@H](CN(C)C(=O)Nc2ccccc2)OCCCC[C@H](C)Oc2ccc(NC(=O)Nc3ccc4c(c3)OCO4)cc2C1=O` was -15.5% [at 0.26 µM]; that for `COc1ccc(-c2noc(C3CCCN(C(=O)Nc4ccccc4)C3)n2)cc1` (stereo not drawn) was 16.1%; that for `C[C@H]1CN([C@@H](C)CO)C(=O)c2cc(NC(=O)Cc3ccccc3)ccc2O[C@H]1CN(C)C(=O)Nc1ccc2c(c1)OCO2` was 21% [at 0.5 µM]. The figure for `CN(C)c1ccc(C(=O)Nc2cccc(S(=O)(=O)NC3=NCCCCC3)c2)cc1` is 11.6% [at 16 µM]; for `CCOC(=O)C1CCN(Cc2nc3ccc([N+](=O)[O-])cc3c(=O)n2-c2ccc(OC)cc2OC)CC1` it is 8.71% [at 4.2 µM]; for `COc1ccc(CCC(=O)N/N=C/c2ccc3c(c2)OCO3)cc1` it is 7.2%. Consider `COc1ccc(NC(=O)Nc2cccc3c2O[C@@H](CN(C)C(=O)Nc2cccc4ccccc24)[C@H](C)CN([C@@H](C)CO)C3=O)cc1`, for which the max activity is 22.8%.

With `O=C(Nc1cccc(F)c1)Nc1cccc(Cl)c1`, the max activity is 39.5% [at 16 µM].

As to `C[C@H]1CN([C@@H](C)CO)C(=O)c2cc(NS(=O)(=O)c3ccc(F)cc3)ccc2O[C@@H]1CN(C)C(=O)Nc1ccc2c(c1)OCO2`, the max activity was 3.44% [at 4.2 µM]. Consider `C[C@H](CO)N1C[C@H](C)[C@H](CN(C)C(=O)NC2CCCCC2)OCCCC[C@H](C)Oc2ccc(NC(=O)Nc3ccc4c(c3)OCO4)cc2C1=O`, for which the max activity is 27%. The figure for `C[C@H]1CCCCO[C@H](CN(C)C(=O)NC2CCCCC2)[C@@H](C)CN([C@@H](C)CO)C(=O)c2cc(NC(=O)Nc3ccc4c(c3)OCO4)ccc2O1` is 10.1%; for `Cc1c(Cl)cccc1N1C(=O)CC(N(O)c2ccccc2)C1=O` (stereo not drawn) it is 13.3%. The value for `Cc1ccc(S(=O)(=O)Nc2cccc3c2O[C@H](CN(C)C(=O)Nc2ccc4c(c2)OCO4)[C@@H](C)CN([C@H](C)CO)C3=O)cc1` was -41% [at 16 µM]. The figure for `O=C(OCc1ccccc1)N1CCC2CC1c1ccc(/C=C/CCCCl)cc12` (stereo not drawn) is -25.2% [at 16 µM]. For `C[C@H]1CN([C@@H](C)CO)C(=O)c2cccc(NC(=O)Nc3ccccc3)c2O[C@@H]1CN(C)C(=O)Nc1ccc2c(c1)OCO2`, the max activity was -6.52%.

Turning to `C[C@@H]1CN([C@@H](C)CO)C(=O)c2cccc(NC(=O)Nc3ccccc3)c2O[C@H]1CN(C)C(=O)Nc1ccc2c(c1)OCO2`, the max activity was -14.4%. On to `Cc1ccc(S(=O)(=O)Nc2cccc3c2O[C@@H](CN(C)C(=O)Nc2ccc4c(c2)OCO4)[C@H](C)CN([C@@H](C)CO)C3=O)cc1`, for which the max activity was -16.1%. The value for `CO[C@@H]1CN(C)C(=O)c2ccc(NC(=O)Nc3cccc(F)c3)cc2OC[C@@H](C)N(C(=O)Nc2c(C)noc2C)C[C@H]1C` was 7.7% [at 0.56 µM]; that for `C[C@@H]1CN([C@H](C)CO)C(=O)c2cccc(NC(=O)Nc3ccc4c(c3)OCO4)c2O[C@H]1CN(C)Cc1ccccc1` was 36.6% [at 0.26 µM]. The value for `O=C(NCc1cccs1)c1cc2c(s1)-c1ccccc1OC2` was 20.6% [at 8 µM].

Regarding `CCCOc1c(Br)cc(C2C3=C(CCCC3=O)N(CC)C3=C2C(=O)CCC3)cc1OC`, the max activity is -53.8% [at 16 µM]. The value for `Cc1ccc(CN2CN(S(=O)(=O)c3cccs3)c3nc4ccccc4nc32)cc1` was -38.8%; that for `O=C(O)c1ccc(NCc2cccnc2)cc1` was 12.2%; that for `C[C@@H]1CN([C@@H](C)CO)C(=O)c2c(c3ccccc3n2C)-c2ccccc2CO[C@@H]1CN(C)C(=O)Nc1ccc2c(c1)OCO2` was -11.1%. The figure for `C[C@@H]1CCCCO[C@@H](CN(C)S(=O)(=O)c2cn(C)cn2)[C@@H](C)CN([C@@H](C)CO)C(=O)c2cc(NC(=O)Nc3ccc4c(c3)OCO4)ccc2O1` is 3.24% [at 30 µM]; for `CC1CCN(c2ccc(C(=O)NCc3cccs3)cn2)CC1` it is 20.2% [at 8 µM]. On to `COc1ccc(N(CCC(=O)NCCc2ccccc2)S(=O)(=O)c2ccc(C)cc2C)cc1`, for which the max activity was 24.7% [at 8 µM]. The figure for `COc1ccc(CN2C[C@@H](C)[C@H](OC)CN(C)C(=O)c3ccc(NC(=O)c4nc5ccccc5s4)cc3OC[C@H]2C)cc1` is 13.2% [at 3.8 µM]; for `Cc1ccc(CNC(=O)c2cccc3c2C(=O)c2ccc(N4CCC(C)CC4)cc2S3(=O)=O)cc1` it is -5.88% [at 0.5 µM].

Consider `C[C@@H]1CN([C@@H](C)CO)C(=O)c2cccc(NC(=O)Nc3ccc4c(c3)OCO4)c2O[C@H]1CN(C)Cc1ccc(Cl)c(Cl)c1`, for which the max activity was -35% [at 18 µM]. The figure for `O=C(NCc1cccs1)Nc1cccc(Cl)c1` is -20.3%; for `C/C(=N\NC(=O)c1ccc(Cn2cc(Br)cn2)o1)c1ccc(NC(=O)c2ccoc2C)cc1` it is 18.3% [at 16 µM]. The figure for `Cc1cccc(-c2nnc(-c3cccc(NC(=O)Cc4cccs4)c3)o2)c1` is 34.9%. The value for `Cc1ccc(S(=O)(=O)Nc2cccc(-c3ccc(N4CCCCCC4)nn3)c2)c(C)c1` was 27.4% [at 4.2 µM].

With `Cc1ccc(S(=O)(=O)Nc2cccc(-c3ccc(N4CCCCCC4)nn3)c2)cc1`, the max activity is 29.4% [at 4.2 µM]. The figure for `C[C@@H]1CN([C@@H](C)CO)S(=O)(=O)c2ccc(-c3ccc(F)cc3)cc2O[C@H]1CN(C)C(=O)C1CC1` is -26.9%; for `C[C@H]1CCCCO[C@H](CN(C)C(=O)Nc2ccc(F)cc2)[C@@H](C)CN([C@@H](C)CO)C(=O)c2cc(NC(=O)Nc3ccc4c(c3)OCO4)ccc2O1` it is -13.8% [at 8 µM]. The figure for `C[C@H](CO)N1C[C@H](C)[C@H](CN(C)Cc2ccncc2)OCCCC[C@H](C)Oc2ccc(NC(=O)Nc3ccc4c(c3)OCO4)cc2C1=O` is -10.9%. The value for `C[C@H](CO)N1C[C@H](C)[C@@H](CN(C)Cc2ccc(-c3ccccc3)cc2)Oc2c(NC(=O)Nc3ccc4c(c3)OCO4)cccc2C1=O` was -20.6%; that for `C[C@H]1CCCCO[C@@H](CN(C)Cc2ccncc2)[C@@H](C)CN([C@@H](C)CO)C(=O)c2cc(NC(=O)Nc3ccc4c(c3)OCO4)ccc2O1` was -19.5%. `C[C@@H]1CCCCO[C@@H](CN(C)Cc2ccncc2)[C@@H](C)CN([C@@H](C)CO)C(=O)c2cc(NC(=O)Nc3ccc4c(c3)OCO4)ccc2O1`: the max activity is 11%.

As for `CCc1c(C(=O)Nc2ccc(C)c(C)c2)[nH]c(C)c1C(C)=O`, the max activity is 13.1% [at 4.2 µM]. The value for `O=C(CNc1ccc(Br)cc1)c1ccc(Br)s1` was 12.9% [at 4.2 µM].

With `COc1ccc2oc(C(=O)OCC(=O)Nc3ccc(C)c(S(=O)(=O)N4CCOCC4)c3)c(C)c2c1`, the max activity was 34.7%.

`C[C@H](CO)N1C[C@H](C)[C@@H](CN(C)C(=O)Nc2ccc(F)cc2)OCCCC[C@H](C)Oc2ccc(NC(=O)Nc3ccc4c(c3)OCO4)cc2C1=O`: the max activity is 15.2% [at 8 µM]. The figure for `Cc1ccc(-n2nc(C(=O)c3ccccc3)n3c(=O)cc(-c4ccccc4)nc23)cc1` is 5.74% [at 16 µM].

`Cc1ccc(C(=O)Nc2nc(=O)n(C(=O)c3ccccc3C)s2)cc1`: the max activity was 38.3% [at 16 µM]. The value for `CC(C)c1ccc(NC(=O)C(c2ccccc2)N2CC(=O)Nc3ccccc32)cc1` (stereo not drawn) was 10.6%; that for `C[C@H](CO)N1C[C@H](C)[C@@H](CN(C)C(=O)Nc2ccc3c(c2)OCO3)OCCCC[C@H](C)Oc2ccc(NC(=O)Nc3ccc4c(c3)OCO4)cc2C1=O` was 12.8%. The value for `C[C@@H]1CN([C@@H](C)CO)C(=O)c2cc(NC(=O)Nc3ccc4c(c3)OCO4)ccc2O[C@H]1CN(C)C(=O)Nc1ccc(C(F)(F)F)cc1` was -14.9%; that for `C[C@@H]1CCCCO[C@@H](CN(C)C(=O)Nc2ccc3c(c2)OCO3)[C@H](C)CN([C@H](C)CO)C(=O)c2cc(NC(=O)Nc3ccc4c(c3)OCO4)ccc2O1` was 17.2% [at 16 µM]; that for `C[C@@H]1CN([C@@H](C)CO)C(=O)c2cc(NC(=O)Nc3ccc4c(c3)OCO4)ccc2O[C@@H](C)CCCCO[C@@H]1CN(C)C(=O)Nc1ccc2c(c1)OCO2` was 18.2%.
